BAZ2B inh = BAZ2B (human) inhibition; Q9UIF8; AlphaScreen BAZ2B-H3K14Ac peptide displacement; Potency, µM (highest dose often 114 µM), for the others: top-dose activity change, negative = inhibition, actives largely listed as inhibitors; actives 4.4% (n = 360,000); note: potency is the fitted concentration of half-maximal effect; % is set by controls: 0 for no effect and ±100 for the full control effect; nearly all actives have a fitted effect of over 60% in size
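Inhibition is scored as reduced AlphaScreen emission. The BAZ2B/b-H3(5-23)K14Ac complex (50 nM each) in PBS pH 7.4, 0.01% Tween-20 meets compound (up to 110 uM) for 30 min at RT before bead addition.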
PLK1 PBD inh = inhibitors of human PLK1 polo-box domain binding; P53350; AID 720504; Plk1 PBD binding of FITC phosphopeptide, fluorescence polarization; actives 2.8% (n = 360,000); Potency, µM, for the others: max response, negative = inhibition, most hits filed as inhibitors; note: potency is the fitted concentration of half-maximal effect; series mostly up to about 57 µM; % is set by controls: 0 for no effect and ±100 for the full control effect; nearly all actives have a fitted effect of over 65% in size
Sfp inh = inhibitors of Bacillus subtilis Sfp phosphopantetheinyl transferase. Biochemical Sfp PPTase activity, qHTS. Potency, µM, without a hit: largest response in the series, negative = inhibition, most hits filed as inhibitors. actives 3.5% (n = 310,000). AID 1490;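 note: the enzyme is Sfp with the accession as filed and its product quenches rhodamine fluorescence; potency is the fitted concentration of half-maximal effect; 0% = enzyme reaction without inhibitor and -100% = no enzyme wells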
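Buffer: 50 mM Hepes-Na pH 7.6, 10 mM MgCl2, 0.01% Nonidet P-40, 0.01% BSA. Enzyme 15 nM, pre-exposed to compound 15 min; substrates then added and fluorescence change tracked over 30 min.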
JMJD2A Tudor = inhibitors of human JMJD2A Tudor domain; AID 504339; actives 4.4% (n = 390,000); AlphaScreen JMJD2A-Tudor / H3K4me3 peptide binding; O75164; Potency, µM (highest dose often 114 µM), without a hit: at the top dose activity change, negative = inhibition, actives largely listed as inhibitors; note: potency is the fitted concentration of half-maximal effect; % is set by controls: 0 for no effect and ±100 for the full control effect; nearly all actives have a fitted effect of over 50% in size
Target sequence (O75164 whole entry, looked up, the tested form may be a part): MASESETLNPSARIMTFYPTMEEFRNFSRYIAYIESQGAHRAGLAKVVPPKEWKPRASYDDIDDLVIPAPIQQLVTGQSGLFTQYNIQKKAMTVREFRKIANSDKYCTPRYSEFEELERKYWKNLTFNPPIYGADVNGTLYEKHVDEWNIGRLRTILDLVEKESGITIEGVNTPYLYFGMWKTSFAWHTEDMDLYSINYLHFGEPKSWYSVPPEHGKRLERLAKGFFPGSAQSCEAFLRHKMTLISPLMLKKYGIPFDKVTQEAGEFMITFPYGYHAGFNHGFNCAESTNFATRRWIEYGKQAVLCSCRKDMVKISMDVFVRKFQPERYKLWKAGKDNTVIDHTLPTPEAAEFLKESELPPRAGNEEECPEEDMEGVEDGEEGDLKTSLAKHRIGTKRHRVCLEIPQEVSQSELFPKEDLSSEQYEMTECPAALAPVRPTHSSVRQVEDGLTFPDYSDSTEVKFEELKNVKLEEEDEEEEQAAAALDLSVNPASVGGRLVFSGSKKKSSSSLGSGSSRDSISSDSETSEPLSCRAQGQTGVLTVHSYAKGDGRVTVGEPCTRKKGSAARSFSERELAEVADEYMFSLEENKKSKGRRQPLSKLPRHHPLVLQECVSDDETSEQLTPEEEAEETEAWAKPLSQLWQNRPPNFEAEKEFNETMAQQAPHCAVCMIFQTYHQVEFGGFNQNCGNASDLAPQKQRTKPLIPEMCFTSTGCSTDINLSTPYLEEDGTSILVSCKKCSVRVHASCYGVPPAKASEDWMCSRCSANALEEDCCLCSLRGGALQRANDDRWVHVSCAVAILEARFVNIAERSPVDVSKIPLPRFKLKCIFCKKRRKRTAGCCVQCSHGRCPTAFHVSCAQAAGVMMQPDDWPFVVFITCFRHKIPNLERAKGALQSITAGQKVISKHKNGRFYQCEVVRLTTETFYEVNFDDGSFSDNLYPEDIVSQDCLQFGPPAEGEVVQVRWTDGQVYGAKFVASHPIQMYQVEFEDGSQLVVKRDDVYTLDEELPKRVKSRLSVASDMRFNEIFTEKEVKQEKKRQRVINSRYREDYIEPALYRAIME
G9a inh = G9a (human) methyltransferase inhibition; Q96KQ7; G9a H3K9 monomethylation, AlphaScreen, 2 h; actives 8.8% (n = 350,000); Potency, µM (titrated, usually from 102 µM), for the others: top-dose activity, negative = inhibition, usual class: inhibitors; note: potency is the fitted concentration of half-maximal effect; % is set by controls: 0 for no effect and ±100 for the full control effect; nearly all actives have a fitted effect of over 75% in size
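AlphaScreen detection with an anti-monomethyl H3K9 antibody quantified product after a 2 h room-temperature reaction containing 500 nM biotinylated H3K9 peptide, 20 µM SAM and 20 nM enzyme, which had been preincubated 15 min with compound.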
HP1b chromo inh = HP1-beta chromodomain-methylated histone interaction inhibition; AlphaScreen HP1-beta / biotin-H3K9me3 peptide binding; P83916; AID 540317; Potency, µM (top dose mostly 114 µM), for the others: at the highest dose activity change, negative = inhibition, hits mostly inhibitors; actives 0.56% (n = 390,000); note: potency is the fitted concentration of half-maximal effect; nearly all actives have a fitted effect of over 70% in size
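HP1-beta protein (50 nM final) preincubated 30 min at room temperature with biotinylated H3(1-18)K9me3 peptide (50 nM) in PBS pH 7.4, 0.01% Tween-20, then compound added for 30 min. AlphaScreen streptavidin donor/nickel chelate acceptor beads (10 ug/mL final), 30 min dark, luminescence read.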
12-hLO 8HQ R1 = blocks human 12-lipoxygenase product formation in cuvette; shares compounds with BAZ2B inh; purified 12-hLO, cuvette UV 234 nm product formation; Potency, µM, usual class: inhibitors; actives 60% (n = 35); AID 2163;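 active = compounds that slowed 12-hLO product formation enough to yield a measured IC50 potency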
KDM4E inh = JMJD2E demethylase inhibition by 8HQ compounds | shares compounds with BAZ2B inh | JMJD2E demethylase, FDH-coupled NADH fluorescence (FDH is formaldehyde dehydrogenase) | Potency, µM (series often up to 57 µM), for inactives: at the highest dose activity, negative = inhibition, usual class: inhibitors | actives 89% (n = 130)
ME-1 prolif = inhibitors of ME-1 leukemia cell proliferation, CBFb-RUNX1 project. shares compounds with BAZ2B inh. ME-1 cell proliferation, ATP luminescence, 48 h. Potency, µM (titrated, usually from 56.1 µM), without a hit: top-dose activity change, negative = inhibition, usual class: inhibitors. actives 20% (n = 140)
The depositor's hits bear a star; ? = inconclusive; . = not tested or not shown; ! = repeats disagree; [ ] = dose if it differs, or a comment. This is a sample that favours compounds with a hit; in the whole collection about 12% have one here. Unless noted, calls come from the whole dose curve; as a rule, active = well fitted curve in the direction sought with a large enough effect; inconclusive = small, poorly fitted or top-dose-only effect, or another doubt; inactive = no such curve, though single readings can be large; an effect the other way counts as inactive or inconclusive.

SMILES	BAZ2B inh	PLK1 PBD inh	Sfp inh	JMJD2A Tudor	G9a inh	HP1b chromo inh	ME-1 prolif	others
CCOc1cccc(/C(O)=C2/C(=O)C(=O)N(CCN3CCOCC3)C2c2ccncc2)c1 (stereo unspecified)	?	.	-14%	.	.	.	.
CCCC(=O)NC(c1cccs1)c1cc([N+](=O)[O-])c2cccnc2c1O (stereo unspecified)	7.9µM*	-17%	2.5µM*	14µM*	?	-7%	?
COc1ccc(N2CCN(C(CNC(C)=O)c3ccc4c(c3)OCO4)CC2)cc1 (stereo unspecified)	-17%[57.1 µM]	-23%	5%	-30%	11%	2%	.
CON(C)C(=O)CC(CNC(=O)OC(C)(C)C)c1ccc(Cl)cc1 (stereo unspecified)	.	-3%	.	-12%	.	31%	.
O=C(COC(=O)Cc1cccc(C(F)(F)F)c1)NC1CC1	-8%	-10%	21%	7%	7%	57%	.
CC(C)(C)C(=O)NC(=S)Nc1cc(C(=O)O)ccc1Cl	-1%	-24%	5%	-7%[11.4 µM]	-1%[12.7 µM]	67%	.
CCCC(=O)Nc1ncnc2c1ncn2[C@@H]1O[C@H]2COP(=O)(O)O[C@@H]2[C@@H]1OC(=O)CCC	.	.	24%	.	24%[21.5 µM]	.	.
Cc1cc(-c2ccc(Br)cc2)n[nH]1	-11%	3%	5%	-1%	-4%	22%	.
CCCCCCCCCCCCCCCCCCOC[C@H](COP(=O)([O-])OCC[N+](C)(C)C)OC	.	.	15%	.	5%[12.7 µM]	.	16%
CCOc1ccc(Cl)cc1/C=N/NC(=O)c1ccccc1	18%	-6%	-12%	-2%	20%[59 µM]	14%	.
NC(=O)N(CCC(=O)O)c1ccccc1	50µM*	-7%	9%	9%[57.1 µM]	?	16%	-12%[25.6 µM]
CCOc1ccc2nc(N3CCCC(C(=O)NCc4ccc(OC)cc4)C3)sc2c1 (stereo unspecified)	-8%	.	.	-1%	7%[59 µM]	32%	.
c1ccc(-c2n[nH]c(-c3ccccn3)n2)nc1	0.71µM*	-4%	20µM*	1µM*	?	29%	?
Cc1ccc(-c2cc(C(=O)NCc3ccccc3)c3c(-c4ccc(C)cc4)[nH]nc3n2)cc1	5%	.	.	11%	6%[59 µM]	11%	.
CCOC(=O)CSC1=C(C#N)C(c2ccc(F)cc2)C(C(C)=O)=C(C)N1 (stereo unspecified)	41%	-11%	?	4%	?	44%	.
Cc1ccc(OCCC(=O)OCC(=O)Nc2ccccc2)cc1	1%	-8%	12%	-2%	26%	39%	.
O=[N+]([O-])c1c(C(Cl)Cl)nn(-c2ccccc2)c1N1CCCC1	13µM*	-6%	3%	25µM*	?	?	-9%[25.6 µM]
Oc1csc(Cc2nc(-c3ccccc3F)cs2)n1	-3%	-12%	-15%	-22%	?	43%	1%[25.6 µM]
COc1cc2ccccc2cc1C(=O)NC1CCC(C)CC1 (stereo unspecified)	.	-4%	.	8%	.	52%	.
CC(C)=CC[C@@H](O)C1=CC(=O)c2c(O)ccc(O)c2C1=O	.	.	50µM*	.	6.3µM*	.	1.1µM*
NC[C@@H](O)c1ccc(O)c(O)c1	.	.	?	89µM*	?	.	-2%
c1ccc(-c2nnc(-c3ccccn3)nc2NC2CCCCC2)cc1	1.8µM*	0%	1%	3.2µM*	-4%	19%	7.1µM*
O=C(NCCc1ccccc1)c1cccc(Br)n1	.	.	-18%	.	-2%	.	-13%
CCC(=O)NC(c1cccs1)c1cc(Br)c2cccnc2c1O (stereo unspecified)	71µM*	.	.	.	-34%[12.7 µM]	.	.	12-hLO 8HQ R1=14µM*;KDM4E inh=20µM*
c1ccc(-c2ccc(-c3ccccn3)nn2)nc1	2µM*	.	16µM*	.	?	.	18µM*
SMILES	BAZ2B inh	PLK1 PBD inh	Sfp inh	JMJD2A Tudor	G9a inh	HP1b chromo inh	ME-1 prolif	others
CC(c1ccccn1)N(CCN(C)C)C(=S)Nc1cccc(F)c1 (stereo unspecified)	?	-10%	-18%	-9%	-10%[12.7 µM]	14%	-4%[25.6 µM]
CC(C)NNC(=O)c1ccncc1	0%	-6%	21%	-15%	11µM*!	41%	8%
c1ccc(-c2ccccn2)nc1	79µM*	-5%	-10%	?	14µM*!	68%	-13%
O=C(O)C1=CC(=C(c2ccc(O)c(C(=O)O)c2)c2ccc(O)c(C(=O)O)c2)C=CC1=O	1.1µM*	.	-2%	.	1.1µM*	.	-13%
COC(=O)C[C@@H]1C[C@@H]2c3cc(NC(=O)NC4CCCCC4)ccc3O[C@@H]2[C@H](CO)O1	.	-13%	.	.	.	.	.
CCC(=O)N1c2ccc(S(=O)(=O)CCC(=O)NC3CCCC3)cc2CC1C (stereo unspecified)	-10%	-12%	3%	0%	-12%[0.501 µM]	23%	.
CN(C)c1ccc(C(=O)/C=C/c2ccccc2)cc1	0%	1%	-28%	-5%	2%	34%	.
O=C(O)C[C@@H]1C(=O)O[C@@H]2C(COC(=O)c3cc(O)c(O)c(O)c3)O[C@@H](OC(=O)c3cc(O)c(O)c(O)c3)[C@@H](OC(=O)c3cc(O)c(O)c4c3[C@H]1[C@H](O)C(=O)O4)[C@H]2OC(=O)c1cc(O)c(O)c(O)c1 (stereo partly specified)	0.71µM*	.	45µM*	.	?	.	?
CSCC[C@H](NC(=O)N1CCn2c1nc1ccccc12)C(=O)N[C@H](Cc1ccccc1)C(=O)O	?	-10%	10%	?	-4%[12.7 µM]	21%	.
CC(Cc1c[nH]c2ccccc12)C(=O)O (stereo unspecified)	45µM*	-10%	5%	25µM*	10µM*	?	-10%[25.6 µM]
c1ccc(CNCc2nnc(-c3cc4ccccc4[nH]3)s2)cc1	.	.	.	-18%	.	.	.
O=C1OCC2OC(O)C(O)C(O)C2OC(=O)c2cc(O)c(O)c(O)c2-c2c(O)c(O)c3oc(=O)c4c(c(O)c(O)c5oc(=O)c2c3c54)-c2c1cc(O)c(O)c2O (stereo unspecified)	0.71µM*	.	3.5µM*	.	?	.	?
O=C(Nc1nnc(SCc2ccccn2)s1)C1CC(=O)N(c2ccccc2)C1 (stereo unspecified)	-9%	-7%	10%	-5%	?	31%	.
O=C(Cc1cccs1)Nc1nnc(CCc2ccccc2)s1	-39%	-3%	-3%	?	-8%[12.7 µM]	23%	.
Cc1ccc(C)c(NC(=S)N(CCN(C)C)C(C)c2ccccn2)c1 (stereo unspecified)	.	3%	-4%	-6%	-4%	33%	-4%[25.6 µM]
